The target of assay [1] is Acetylcholinesterase (Homo sapiens) (UniProt P22303). The experiment in a line: Acetylcholinesterase (AChE) small molecule antagonists: colormetric cell-based qHTS assay (AID 1347395). Note: nearly all actives have a fitted effect of over 30% in size. Note: potency is the fitted concentration of half-maximal effect. An outline of the steps: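 SH-SY5Y cells; cpd 30 min 37 C; + DTNB/acetylthiocholine, 90 min 37 C; colorimetric thiocholine read; qHTS.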
Assay [2] shares this target. The experiment in a line: Acetylcholinesterase (AChE) small molecule antagonists: enzyme-based qHTS assay (AID 1347397). Note: nearly all actives have a fitted effect of over 55% in size. Note: potency is the fitted concentration of half-maximal effect. The settings on record: Potency: AChE enzyme activity inhibition; outcome: AChE enzyme activity inhibition. An outline of the steps: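 Enzyme inhibition was scored from DTNB-detected thiocholine formed by recombinant human AChE acting on acetylthiocholine. The 30 min compound preincubation and 10 min substrate reaction were both run at room temperature, with DMSO as vehicle control.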
A general note: In qHTS, concentration-response curves come from the screen itself.

The target is the same in assay [3]. The experiment in a line: Acetylcholinesterase (AChE) small molecule antagonists: fluorescence cell-based qHTS assay (AID 1347398). Note: nearly all actives have a fitted effect of over 50% in size. Note: potency is the fitted concentration of half-maximal effect. The settings on record: Potency: AChE activity; outcome: AChE activity. In a few lines: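 Endogenous acetylcholinesterase of SH-SY5Y neuroblastoma cells is measured in situ. After overnight attachment and 30 min compound exposure, cells receive acetylthiocholine and Thiolite Green; fluorescence is read after 40 min at room temperature.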

Assay [4] shares this target. The experiment in a line: Acetylcholinesterase (AChE) small molecule antagonists: enzyme-based qHTS assay with human liver microsomes (AID 1347399). Note: nearly all actives have a fitted effect of over 60% in size. The conditions noted are these: Potency: qHTS inhibition; outcome: qHTS inhibition. In a few lines: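 Recombinant human AChE (50 mU/mL in the enzyme mix) and human liver microsomes (0.25 mg/mL final) were preincubated with compound and NADPH (0.25 mg/mL final) for 30 min at 37 C. Acetylthiocholine/DTNB was then added; thiocholine was read colorimetrically after 10 min at room temperature.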

The results in this text go back to PubChem BioAssay (Tox21).

SMILES strings stand for the structures. Several values for one entry are separate records, joined by “and”; a condition that tells them apart may be missing. Equal entries are not always repeated. Records with an inconclusive call do not appear. More than one record can exist for a structure, and the calls need not agree. Activity calls are given as the source filed them. Calls come from the whole dose curve.

Sequence of Acetylcholinesterase (Homo sapiens) (P22303 whole entry, looked up): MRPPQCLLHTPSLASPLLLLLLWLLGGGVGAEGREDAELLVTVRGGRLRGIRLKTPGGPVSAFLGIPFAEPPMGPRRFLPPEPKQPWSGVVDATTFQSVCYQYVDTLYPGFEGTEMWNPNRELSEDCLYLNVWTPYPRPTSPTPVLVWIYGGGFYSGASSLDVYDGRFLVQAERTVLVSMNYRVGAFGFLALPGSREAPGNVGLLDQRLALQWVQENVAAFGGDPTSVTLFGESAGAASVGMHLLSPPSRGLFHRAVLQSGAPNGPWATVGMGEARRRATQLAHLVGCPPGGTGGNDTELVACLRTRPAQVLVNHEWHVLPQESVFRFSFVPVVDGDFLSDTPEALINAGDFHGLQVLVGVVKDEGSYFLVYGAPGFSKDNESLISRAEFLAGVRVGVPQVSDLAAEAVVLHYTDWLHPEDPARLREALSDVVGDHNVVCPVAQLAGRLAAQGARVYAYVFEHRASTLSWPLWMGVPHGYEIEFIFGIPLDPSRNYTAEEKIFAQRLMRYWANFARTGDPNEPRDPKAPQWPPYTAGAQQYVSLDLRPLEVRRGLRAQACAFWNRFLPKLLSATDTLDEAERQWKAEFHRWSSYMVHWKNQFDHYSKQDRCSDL

On to `Cc1ccccc1OCC(=O)O`, for which the Potency entry in assay [1], in assay [2], in assay [3] and in assay [4] was “inactive” each time.
For the compound `CC/C(C)=N/O`, the Potency entry in assay [1], in assay [2], in assay [3] and in assay [4] was “inactive” each time.
Consider `CCCCCCOc1cc(C)c(O)c(C)c1C`, for which the Potency entry in assay [1], in assay [2], in assay [3] and in assay [4] was “inactive” each time.
For `C#CC(O)CCC` (stereo not given), the Potency result in assay [1], in assay [2], in assay [3] and in assay [4] was “inactive” in each case.
As to `COC(CC(C)CCCC(C)(C)O)OC` (stereo not given), the Potency result in assay [1], in assay [2], in assay [3] and in assay [4] was “inactive” each time.
For the compound `CCN(CC)CCN`, the Potency entry in assay [1], in assay [2], in assay [3] and in assay [4] was “inactive” each time.
Take `CC(=O)CC(=O)c1ccccc1`: the Potency entry in assay [1], in assay [2], in assay [3] and in assay [4] was “inactive” each time.
As to `CC(C)COC(=O)CCCCC(=O)OCC(C)C`, the Potency entry in assay [1], in assay [2], in assay [3] and in assay [4] was “inactive” each time.
As for `O=c1[nH]cc(F)c(=O)[nH]1`, in assay [1], the Potency is 20.8 µM (active) and inactive. Besides, the Potency result in assay [2], in assay [3] and in assay [4] was “inactive” throughout.
In the case of `O=C(O)c1ccc(O)cc1O`, the Potency entry in assay [1], in assay [2], in assay [3] and in assay [4] was “inactive” in each case.
`CCC(Cc1c(I)cc(I)c(N)c1I)C(=O)O` (stereo not given): the Potency result in assay [1], in assay [2], in assay [3] and in assay [4] was “inactive” each time.
Consider `CN1CCN(C2Cc3ccccc3Sc3ccc(Cl)cc32)CC1` (stereo not given), for which the Potency entry in assay [1], in assay [2], in assay [3] and in assay [4] was “inactive” each time.
With `CCC[C@H](N[C@@H](C)C(=O)N1[C@H](C(=O)O)C[C@@H]2CCCC[C@@H]21)C(=O)OCC`, the Potency entry in assay [1], in assay [2], in assay [3] and in assay [4] was “inactive” in each case.
With `CC(C)Oc1ccc2c(=O)c(-c3ccccc3)coc2c1`, the Potency entry in assay [1], in assay [2], in assay [3] and in assay [4] was “inactive” in each case.
As for `O=C(O)c1ccccc1NCCc1ccccc1`, the Potency entry in assay [1], in assay [2], in assay [3] and in assay [4] was “inactive” each time.
As to `CCCCCc1cccc(=O)o1`, the Potency entry in assay [1], in assay [2], in assay [3] and in assay [4] was “inactive” throughout.
As for `[Cl][In]([Cl])[Cl]`, the Potency entry in assay [1], in assay [2], in assay [3] and in assay [4] was “inactive” in each case.
As for `Cc1ccc(C)o1`, the Potency entry in assay [1], in assay [2], in assay [3] and in assay [4] was “inactive” each time.
Take `CCCCCCOC(C)=O`: the Potency result in assay [1], in assay [2], in assay [3] and in assay [4] was “inactive” each time.
As for `CC(=O)OC(C)OC(C)=O`, the Potency entry in assay [1], in assay [2], in assay [3] and in assay [4] was “inactive” each time.
Turning to `O=C(O)c1cc(Cl)cc(Cl)c1O`, the Potency entry in assay [1], in assay [2], in assay [3] and in assay [4] was “inactive” in each case.
Turning to `O=C1c2ccccc2C(=O)C1c1nc2ccccc2c(Br)c1O`, the Potency result in assay [1], in assay [2], in assay [3] and in assay [4] was “inactive” throughout.
With `c1ccc(-c2ccccn2)nc1`, the Potency entry in assay [1], in assay [2], in assay [3] and in assay [4] was “inactive” throughout.
Regarding `CSc1ccc(O)cc1C`, the Potency entry in assay [1], in assay [2], in assay [3] and in assay [4] was “inactive” throughout.
With `CCCCCCCCCCCC[N+](C)(C)CC(=O)[O-]`, the Potency entry in assay [1], in assay [2], in assay [3] and in assay [4] was “inactive” in each case.
As for `Cc1c(C(N)=O)cc([N+](=O)[O-])cc1[N+](=O)[O-]`, the Potency result in assay [1], in assay [2], in assay [3] and in assay [4] was “inactive” throughout.
On to `CN1Cc2c(N)cccc2C(c2ccccc2)C1` (stereo not given), for which the Potency result in assay [1], in assay [2], in assay [3] and in assay [4] was “inactive” each time.
In the case of `NNC(=O)OCc1ccccc1`, the Potency result in assay [1], in assay [2], in assay [3] and in assay [4] was “inactive” in each case.
Turning to `CC(C)CCOC(=O)c1ccccc1`, the Potency result in assay [1], in assay [2], in assay [3] and in assay [4] was “inactive” throughout.
For the compound `CCn1ccc(NS(=O)(=O)c2ccc(N)cc2)nc1=O`, the Potency entry in assay [1], in assay [2], in assay [3] and in assay [4] was “inactive” each time.
As for `C[C@]12CCC(=O)C=C1CC[C@@H]1[C@@H]2[C@@H](O)C[C@@]2(C)[C@H]1CC[C@]2(O)C(=O)COC(=O)CCC(=O)O`, the Potency result in assay [1], in assay [2], in assay [3] and in assay [4] was “inactive” each time.
In the case of `Cc1cc(F)ccc1-c1cc(N2CC[C@@H](O)[C@H]2CO)ncc1N(C)C(=O)C(C)(C)c1cc(C(F)(F)F)cc(C(F)(F)F)c1`, the Potency result in assay [1], in assay [2], in assay [3] and in assay [4] was “inactive” each time.
Turning to `N=C(N)c1ccc(OCCCCCOc2ccc(C(=N)N)cc2)cc1`, the Potency in assay [1] is 35.4 µM (active) and 30.3 µM (active) and 17.4 µM (active); in assay [2] it was 53.9 µM (active); in assay [3], 22.4 µM (active) and 27 µM (active). Further, the Potency result in assay [4] was “inactive”.
Consider `CCCCCCCCCCCCCCCC(=O)OCC`, for which the Potency entry in assay [1], in assay [2], in assay [3] and in assay [4] was “inactive” throughout.
With `CC(C)NCC(O)COc1ccc(COCCOC(C)C)cc1` (stereo not given), the Potency entry in assay [1], in assay [2], in assay [3] and in assay [4] was “inactive” each time.
Turning to `C=C(C)C(=O)OCCOC1CC2CC1C1C=CCC21` (stereo not given), the Potency entry in assay [1], in assay [2], in assay [3] and in assay [4] was “inactive” in each case.
In the case of `CCCCCCOC(=O)c1ccc(O)cc1`, the Potency result in assay [1], in assay [2], in assay [3] and in assay [4] was “inactive” throughout.
For `CCCCCCCCCCCO`, the Potency result in assay [1], in assay [2], in assay [3] and in assay [4] was “inactive” in each case.
`c1cc(CCCc2ccncc2)ccn1`: the Potency entry in assay [1], in assay [2], in assay [3] and in assay [4] was “inactive” throughout.
On to `c1ccc(OCCOc2ccccc2)cc1`, for which the Potency entry in assay [1], in assay [2], in assay [3] and in assay [4] was “inactive” each time.
With `CCC1CCC(CCC(=O)O)C1` (stereo not given), the Potency entry in assay [1], in assay [2], in assay [3] and in assay [4] was “inactive” each time.
Consider `CC(C)=CCC1C(=O)N(c2ccccc2)N(c2ccccc2)C1=O`, for which the Potency result in assay [1], in assay [2], in assay [3] and in assay [4] was “inactive” throughout.
As to `CCOC(=O)N1CCC(n2c(=O)[nH]c3cc(Cl)ccc32)CC1`, the Potency result in assay [1], in assay [2], in assay [3] and in assay [4] was “inactive” in each case.
As to `CC1(C)CO[C@@H](CC(=O)O)CN1`, the Potency entry in assay [1], in assay [2], in assay [3] and in assay [4] was “inactive” in each case.
As to `O=C(Nc1ccccc1)c1cc(Cl)ccc1O`, the Potency entry in assay [1], in assay [2], in assay [3] and in assay [4] was “inactive” each time.
As for `O=S(=O)(O)c1ccc(Cl)cc1`, the Potency result in assay [1], in assay [2], in assay [3] and in assay [4] was “inactive” throughout.
As to `CCCCCCCCCC(=O)OC`, the Potency entry in assay [1], in assay [2] and in assay [4] was “inactive” in each case. Also, the Potency in assay [3] is 34.9 µM (active) and inactive.
On to `Clc1ccc(C(c2ccccc2Cl)C(Cl)Cl)cc1` (stereo not given), for which the Potency result in assay [1], in assay [2], in assay [3] and in assay [4] was “inactive” each time.
With `CN(C)[C@@H]1C(=O)C(C(=O)NCN2CCCC2)=C(O)[C@@]2(O)C(=O)C3=C(O)c4c(O)cccc4[C@@](C)(O)C3C[C@@H]12` (stereo not given in full), the Potency entry in assay [1], in assay [2], in assay [3] and in assay [4] was “inactive” in each case.
Consider `CCCCCCCCCCCCOCC1CO1` (stereo not given), for which the Potency result in assay [1], in assay [2], in assay [3] and in assay [4] was “inactive” throughout.
Turning to `NC(=O)Nc1nc2ccccc2[nH]1`, the Potency result in assay [1], in assay [2], in assay [3] and in assay [4] was “inactive” throughout.
With `C[C@@H](N)C(=O)O`, the Potency entry in assay [1], in assay [2], in assay [3] and in assay [4] was “inactive” in each case.
`CC(=O)OCC(=O)[C@@]1(O)CCC2C3CCC4=CC(=O)CC[C@]4(C)C3[C@@H](O)C[C@@]21C` (stereo not given in full): the Potency result in assay [1], in assay [2], in assay [3] and in assay [4] was “inactive” throughout.
With `FC(F)(F)C(F)(F)C(F)(F)C(F)(F)CCI`, the Potency entry in assay [1], in assay [2], in assay [3] and in assay [4] was “inactive” each time.
As for `Cc1ccccc1S(=O)(=O)O`, the Potency entry in assay [1], in assay [2], in assay [3] and in assay [4] was “inactive” each time.
As for `Oc1ccc(Sc2ccc(O)cc2)cc1`, the Potency result in assay [1], in assay [2], in assay [3] and in assay [4] was “inactive” each time.
As for `CCCCCCCCCCC(=O)O`, the Potency entry in assay [1], in assay [2], in assay [3] and in assay [4] was “inactive” throughout.
Turning to `Nc1nccs1`, the Potency entry in assay [1], in assay [2], in assay [3] and in assay [4] was “inactive” in each case.
For `OCCN1CCNCC1`, the Potency result in assay [1], in assay [2], in assay [3] and in assay [4] was “inactive” throughout.
As for `CCOC(=O)[C@H](C)O`, the Potency entry in assay [1], in assay [2], in assay [3] and in assay [4] was “inactive” throughout.
